# FEN1 inh = blocks human flap endonuclease 1 | hit rate 0.35% among 390,000 | AID 588795 | Recombinant FEN1 flap cleavage, fluorescence, 15 min | Potency, µM (titrated, usually from 114 µM), for inactives: top-dose activity change, negative = inhibition, most hits filed as inhibitors | P39748; further: potency means the concentration at half of the fitted maximal effect; nearly all actives have a fitted effect of over 65% in size
# Target sequence (P39748 whole entry, looked up): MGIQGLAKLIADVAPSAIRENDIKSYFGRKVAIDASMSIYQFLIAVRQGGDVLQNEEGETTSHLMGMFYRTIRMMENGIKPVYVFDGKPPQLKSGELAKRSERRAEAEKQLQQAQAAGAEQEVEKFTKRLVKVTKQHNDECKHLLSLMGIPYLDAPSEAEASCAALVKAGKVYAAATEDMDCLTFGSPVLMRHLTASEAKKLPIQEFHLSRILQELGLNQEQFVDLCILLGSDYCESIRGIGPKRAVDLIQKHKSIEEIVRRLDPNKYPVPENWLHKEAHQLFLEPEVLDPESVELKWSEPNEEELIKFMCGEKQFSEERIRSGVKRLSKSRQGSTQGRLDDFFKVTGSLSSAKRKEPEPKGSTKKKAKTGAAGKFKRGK
#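 FEN1 at 10 nM, compound pretreatment for 15 min (room temperature), 50 nM final substrate to initiate; endpoint reads at 0 and 15 min; DMSO-only plates used as vehicle background.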
# PI5P4Ka inh = blocks human PI5P4K alpha kinase activity. P48426. PI5P4Kalpha enzyme, ADP-Glo luminescence, 60 min; stronger effect = lower value. max response, %. hit rate 1.2% among 330,000; active means max response of -50% or lower; inconclusive means between -30% and -50%; inactive means -30% or higher; further: value at the top dose of about 77 µM
# Target sequence (P48426 whole entry, looked up): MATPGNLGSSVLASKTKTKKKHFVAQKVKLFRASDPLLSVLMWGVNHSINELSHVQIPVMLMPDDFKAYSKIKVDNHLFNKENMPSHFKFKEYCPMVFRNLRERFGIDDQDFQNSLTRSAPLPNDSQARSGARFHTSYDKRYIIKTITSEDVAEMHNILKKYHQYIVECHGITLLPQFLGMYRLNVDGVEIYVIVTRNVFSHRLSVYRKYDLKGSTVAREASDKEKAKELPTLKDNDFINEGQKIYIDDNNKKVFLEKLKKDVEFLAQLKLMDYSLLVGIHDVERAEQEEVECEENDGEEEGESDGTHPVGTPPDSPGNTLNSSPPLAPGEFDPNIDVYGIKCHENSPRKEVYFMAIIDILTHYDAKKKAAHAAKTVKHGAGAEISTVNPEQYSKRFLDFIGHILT
#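 Enzyme plus substrate dispensed, test compounds pinned in, then ATP (5 microM final) added. After 60 min at RT, ADP-Glo reagent 1 for 45 min and reagent 2 for 30 min preceded luminescence imaging.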
# GCN5L2 inh = GCN5L2 (KAT2A) acetyltransferase inhibition. GCN5L2 HAT assay, ThioGlo1 CoA-SH fluorescence. Potency, µM (titrated, usually from 58.9 µM), for inactives: at the highest dose activity change, negative = inhibition, hits mostly inhibitors. hit rate 0.21% among 390,000; further: potency means the concentration at half of the fitted maximal effect
#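 qHTS, 1536-well. 20nM enzyme, pH 7.5 HEPES/EDTA/Tween-20 buffer; 15 min compound preinc., RT. Start: 75uM H3(1-25), 70uM AcCoA, 50uM ThioGlo1. Read Ex340/Em540 at t=0 (autofluorescence flag) and t=20 min.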
# BLM inh = inhibitors of human Bloom syndrome helicase BLM. P54132. recombinant BLM DNA unwinding, fluorescence dequenching. Potency, µM (titrated, usually from 56.1 µM), inactives show at the highest dose activity change, negative = inhibition, usual class: inhibitors. hit rate 0.2% among 350,000;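 further: potency means the concentration at half of the fitted maximal effect; plate controls were vehicle for no effect and no enzyme for full effect; nearly all actives have a fitted effect of over 35% in size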
# APEX1 inh = blocks human APE1 abasic DNA cleavage. Potency, µM (series often up to 65.8 µM), for the others: at the top dose activity change, negative = inhibition, most hits filed as inhibitors. AID 2517. recombinant APE1, TAMRA/BHQ-2 abasic DNA cleavage fluorescence. hit rate 0.35% among 350,000;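 further: potency means the concentration at half of the fitted maximal effect; plate controls were vehicle for no effect and reference inhibitor for full effect; nearly all actives have a fitted effect of over 55% in size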
#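 Quantitative HTS: incision of a TAMRA/BHQ-2 double-stranded substrate bearing a tetrahydrofuran abasic site by 0.75 nM APE1 raises fluorescence. Substrate 50 nM final, added after 15 min compound preincubation at room temperature; progress as third-minus-first kinetic read difference.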
# RECQ1 helicase = RECQ1 (human) helicase inhibition; P46063; RECQ1 DNA unwinding, red fluorescence kinetic read; Potency, µM (highest dose often 57.3 µM), for inactives: at the top dose activity, negative = inhibition, hits mostly inhibitors; hit rate 0.54% among 240,000; AID 2549;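 further: potency means the concentration at half of the fitted maximal effect; plate controls were vehicle for no effect and no enzyme for full effect; nearly all actives have a fitted effect of over 30% in size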
#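 RECQ1T1 50 nM; forked duplex (20 bp + 30-nt ss tails) 200 nM, ATP 2 mM final; pH 8.0, 2 mM MgCl2, 2.5 ug/ml poly(dI-dC); 15 min compound preincubation; discontinuous kinetic read over 2 h at RT.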
# * = called active by the depositor; i = inactive; ? = inconclusive; · = not tested or not shown; [ ] = another dose, or the depositor's remark. Shown are actives, neighbours in structure and some others; about 1.5% of the full set was active somewhere. Unless noted, the call rests on the fitted dose curve; in most records, active means well fitted curve in the direction sought with a large enough effect; inconclusive means small, poorly fitted or top-dose-only effect, or another doubt; inactive means no such curve, though single readings can be large; an effect the other way counts as inactive or inconclusive. Unless noted, on the % scale 0 is the no-effect control and ±100 the full control effect.
SMILES,FEN1 inh,PI5P4Ka inh,GCN5L2 inh,BLM inh,APEX1 inh,RECQ1 helicase
CCCCC1=CC2=CC(=O)C(C)(OC(=O)CC)C(=O)C2=CN1CCCN(CC)CC (stereo not drawn),·,·,·,-9.4%[12.4 µM],-0.8%[12.4 µM],5.7%[11.5 µM]
O=C(OCCC12CC3CC(CC(C3)C1)C2)c1ccc(NCc2cc(O)ccc2O)cc1,?,-59.1*,·,·,·,·
Cc1nc(Nc2nc(-c3ccccc3)cc(=O)[nH]2)nc2ccccc12,25.1µM*,-10.6,·,·,·,·
Cc1cc(C)cc(OCC(=O)NC(Cc2c[nH]c3ccccc23)C(=O)O)c1 (stereo not drawn),-15.7%,·,1.1%,0.2%,·,·
N#Cc1c(-c2cccc(C(F)(F)F)c2)no[n+]1[O-],·,·,·,·,-7.6%,·
COc1cccc(Cn2ncc3c4sc(B(O)O)cc4n(C)c3c2=O)c1,·,·,6.3%,·,9.47µM*,·
N#Cc1ccc(CSc2nnc(NC(=O)C3CC(=O)N(c4ccc5c(c4)OCCO5)C3)s2)cc1 (stereo not drawn),15.1%,2.8,-5.9%,-26.4%,14.1µM*,28.2µM*
O=C(O)c1ccc2c(c1)-c1cc(C(=O)O)ccc1S2(=O)=O,-8.2%,-73.5*,0.4%,0.6%,51.0%,·
S=C(NCCCc1cnc[nH]1)NCCCN(Cc1ccc(Cl)cc1)c1cc(-c2ccccc2)ccn1,-16.5%,·,·,·,·,·
CN(C)c1ccc(/C=C/c2ccc3cc(F)ccc3n2)cc1,2.8%,·,·,·,·,·
Cc1c([N+](=O)[O-])cc(N2C(=O)C=CC2=O)cc1[N+](=O)[O-],-2.4%,-66.2*,·,·,·,·
Cc1ccc(NC(=O)/C(=C\c2ccc([N+](=O)[O-])cc2)NC(=O)c2ccccc2)cc1,-0.1%,2.7,-6.1%,-3.8%,13.6%,11.9%
CCC[C@@H](CN1CCC[C@H]1CN1C(N)=NC[C@@H]1Cc1ccccc1)N1C[C@@H]([C@H](C)CC)N(CCCC2CCCC2)C1=N,-22.0%,-86.7*,-3.8%,·,1.1%,·
Cc1nc(SCC(=O)c2ccccc2)c(C#N)c(-c2ccco2)c1C(=O)NCc1ccco1,7.1%,?,-20.9%,25.1µM*,-6.0%,i
C=CCc1cccc2cc(-c3nc4ccc(C(=O)O)cc4[nH]3)c(=O)oc12,5.0%,·,?,0.3%,·,·
CC(C)C[C@H](NC(=O)[C@H](Cc1ccccc1)NC(=O)[C@H](Cc1ccccc1)NC(=O)[C@@H](N)CO)C(=O)N[C@@H](CCCN=C(N)N)C(=O)N[C@@H](CC(N)=O)C(=O)O,·,·,54.3%,-0.7%,0.5%,-10.1%
O=C(Nc1cccnc1)c1cnc2ccccc2n1,4.3%,-7.7,-5.9%,-11.8%,-0.9%,i
CCOC(=O)c1[nH]c2ccccc2c1N=CN(C)C,-2.6%,9.5,·,·,·,·
COc1ccc(NC(=O)c2cc3c(C)nn(-c4ccccc4)c3s2)c(OC)c1,-1.6%,·,18.5%,-2.4%,·,·
O=C(O)/C=C/C(=O)Nc1ccc2c(c1)C(=O)c1ccccc1C2=O,?,-64.8*,-7.0%,-7.4%,?,-6.5%
O=c1c2ccccc2c(-c2n[nH]c(=S)o2)nn1Cc1ccccc1,-4.2%,-85.5*,-4.9%,-1.5%,0.6%,-8.5%
CN(C)c1c(Cl)cc(/C=C/c2ccnc3ccccc23)cc1Br,-31.4%,·,·,·,·,·
COc1ccc(C(=O)COC(=O)c2ccccc2O)c(OC)c1,-13.9%,-56.6*,?,·,-14.9%,·
CN1CCN(c2ncncc2-c2cccnc2)CC1,·,·,0.891µM*,-16.8%,0.9%,1.6%
O=C(Nc1nccs1)[C@@H]1CC=C[C@@H]2CCN(C3CC3)C(=O)[C@@H]21,19.6%,·,·,·,·,·
SMILES,FEN1 inh,PI5P4Ka inh,GCN5L2 inh,BLM inh,APEX1 inh,RECQ1 helicase
CC(C)OCCCNC(=O)c1cc(S(=O)(=O)N2CCc3ccccc32)cn1C,-4.0%,0.8,0.794µM*,2.2%,16.3%,·
Oc1[nH]c(=S)sc1/C=C1\C(c2ccccc2)=Nc2ccccc21,-3.1%,-73.7*,-2.1%,-10.3%,0.3%,?
N#CC1=C(N)C2=C(N3CCCCC3)CCCC2C1(C#N)C#N (stereo not drawn),?,-54.0*,-9.6%,-18.8%,35.5µM*,?
COc1ccc(CCNC(=O)COc2ccc([N+](=O)[O-])cc2)cc1,-1.2%,-18.7,2.2%,-6.0%,14.5%,i
CCOc1ccc(N=Cc2ccc(N(C)C)cc2)c(O)c1,·,-54.0*,·,·,·,·
COc1ccc(-c2nnc3n2N=C(c2ccccc2OC)CS3)cc1,·,·,·,3.8%,-0.2%,-12.2%
Cn1c(=S)[nH]c2[nH]c(=O)cnc2c1=O,-2.3%,-52.0*,-6.6%,3.4%,1.0%,-17.2%
Cc1ccc2nc(SCC(=O)NCc3ccccc3Cl)nc(=O)n2c1,6.3%,2.6,0.5%,·,5.6%,·
CC(=O)N1CCc2c(sc(NC(=O)CN3C(=O)c4ccccc4C3=O)c2C(N)=O)C1,10.5%,-76.7*,-6.5%,-10.0%,-6.3%,26.9%
O=C(NC1CCCCC1)C(c1ccc(-c2ccccc2)cc1)n1c(=O)c(-c2ccco2)nc2ccccc21 (stereo not drawn),·,-92.0*,·,·,·,·
CC(=O)c1ccc(NC(=O)c2ccc([N+](=O)[O-])o2)cc1,?,0.8,-14.6%,-3.3%,16.9%,·
Cc1ccc2nc(N3C(=O)C(O)=C(C(=O)c4ccco4)C3c3ccc(C)o3)sc2c1 (stereo not drawn),-1.1%,-51.6*,-6.2%,-11.5%,8.9%,·
O=C1C(=Cc2cccc(O)c2O)SC(=S)N1CCCN1CCOCC1,·,-71.4*,·,·,·,·
CCCNC(=O)c1ccc2c(=O)c(O)c(-c3ccc(Cl)c([N+](=O)[O-])c3)[nH]c2c1,?,-26.5,-3.1%,-5.7%,-3.3%,i
CCC[C@@H](CN1CCC[C@H]1CN1C(N)=NC[C@@H]1Cc1ccccc1)N1C[C@@H](Cc2ccccc2)N(CCCC2CCCC2)C1=N,-5.1%,-18.5,-2.3%,·,-34.0%,·
CN(C)c1ccc(CCC2C=Cc3ccccc32)cc1 (stereo not drawn),11.4%,·,·,·,·,·

# High-throughput results deposited in PubChem BioAssay by National Center for Advancing Translational Sciences (NCATS).
